# Laboratory results: PMC7862700, “An all-to-all approach to the identification of sequence-specific readers for epigenetic DNA modifications on cytosine”
# How the values were obtained:
# Assay in all cases: DAPPL (digital affinity profiling via proximity ligation, sequencing); 10 mM Tris-HCl pH 7.5, 50 mM NaCl, 1 mM DTT, 4% glycerol, room temperature, 30 min; GST-TFs on glutathione beads, 16-mer random dsDNA library, 0.1% formaldehyde crosslink after washing; high values mean tight binding
# [1] = target: T1, FLI1 (Homo sapiens, UniProt Q01543 1-452); conditions: protein: recombinant; tags: N-terminal GST; dsDNA, one strand shown
# T1 sequence: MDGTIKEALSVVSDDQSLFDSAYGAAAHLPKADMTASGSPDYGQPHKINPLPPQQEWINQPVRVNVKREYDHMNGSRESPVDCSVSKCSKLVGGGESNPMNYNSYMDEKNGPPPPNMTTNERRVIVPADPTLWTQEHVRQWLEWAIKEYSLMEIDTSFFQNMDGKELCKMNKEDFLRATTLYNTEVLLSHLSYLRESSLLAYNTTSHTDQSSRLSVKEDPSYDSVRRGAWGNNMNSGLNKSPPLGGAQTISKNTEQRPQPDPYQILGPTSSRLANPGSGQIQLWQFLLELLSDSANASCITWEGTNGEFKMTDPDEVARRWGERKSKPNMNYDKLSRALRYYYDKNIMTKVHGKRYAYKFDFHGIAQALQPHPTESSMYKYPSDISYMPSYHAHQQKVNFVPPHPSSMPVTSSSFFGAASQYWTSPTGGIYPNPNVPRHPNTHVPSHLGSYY
# Summary of the method: (§1)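 Pools of DNA-barcoded human transcription factors, expressed in yeast as GST fusions on glutathione beads and combined with a tag-only sample, were incubated with 200 nmole of a 16-mer random double-stranded DNA library. Incubation took 30 min at room temperature in Tris/NaCl/DTT/glycerol buffer and was followed by washing, 0.1% formaldehyde crosslinking, proximity ligation (BsaI/T4 ligase, 1 h, 37 °C), PCR amplification and sequencing on an Illumina NextSeq500. Binding signal is the ratio of a hexamer's read frequency for a factor to its frequency for the tag-only sample.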
# [2] = target: T2, ELK1 (Homo sapiens, UniProt P19419 1-428); conditions: protein: recombinant; tags: N-terminal GST; dsDNA, one strand shown
# T2 sequence: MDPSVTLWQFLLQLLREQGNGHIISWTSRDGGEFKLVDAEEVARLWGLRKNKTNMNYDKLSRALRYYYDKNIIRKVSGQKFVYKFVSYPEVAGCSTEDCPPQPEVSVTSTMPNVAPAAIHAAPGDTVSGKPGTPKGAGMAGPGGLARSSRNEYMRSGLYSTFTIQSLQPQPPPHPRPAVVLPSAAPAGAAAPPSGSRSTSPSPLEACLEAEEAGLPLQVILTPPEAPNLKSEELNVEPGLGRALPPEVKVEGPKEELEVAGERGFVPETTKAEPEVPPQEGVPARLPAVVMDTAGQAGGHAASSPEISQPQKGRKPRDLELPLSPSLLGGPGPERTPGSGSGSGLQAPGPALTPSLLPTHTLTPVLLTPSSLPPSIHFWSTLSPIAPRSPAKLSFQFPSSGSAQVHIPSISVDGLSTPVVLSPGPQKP
# Summary of the method: as §1
# [3] = target: T3, GABPA (Homo sapiens, UniProt Q06546 1-454); conditions: protein: recombinant; tags: N-terminal GST; dsDNA, one strand shown
# T3 sequence: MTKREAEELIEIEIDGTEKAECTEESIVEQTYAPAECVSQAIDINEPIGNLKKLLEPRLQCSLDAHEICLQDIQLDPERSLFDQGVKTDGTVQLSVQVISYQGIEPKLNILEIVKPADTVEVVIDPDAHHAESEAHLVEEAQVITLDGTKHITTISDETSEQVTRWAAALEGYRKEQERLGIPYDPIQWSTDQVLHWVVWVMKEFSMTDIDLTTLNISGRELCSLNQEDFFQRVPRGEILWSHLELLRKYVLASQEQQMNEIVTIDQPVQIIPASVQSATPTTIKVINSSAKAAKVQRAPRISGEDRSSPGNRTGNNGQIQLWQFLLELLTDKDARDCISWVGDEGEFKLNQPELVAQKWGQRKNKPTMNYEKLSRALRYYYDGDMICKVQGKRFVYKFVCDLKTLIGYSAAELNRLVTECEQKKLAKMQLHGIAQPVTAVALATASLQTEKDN
# Summary of the method: as §1
# [4] = target: T4, ERG (Homo sapiens, UniProt P11308 1-479); conditions: protein: recombinant; tags: N-terminal GST; dsDNA, one strand shown
# T4 sequence: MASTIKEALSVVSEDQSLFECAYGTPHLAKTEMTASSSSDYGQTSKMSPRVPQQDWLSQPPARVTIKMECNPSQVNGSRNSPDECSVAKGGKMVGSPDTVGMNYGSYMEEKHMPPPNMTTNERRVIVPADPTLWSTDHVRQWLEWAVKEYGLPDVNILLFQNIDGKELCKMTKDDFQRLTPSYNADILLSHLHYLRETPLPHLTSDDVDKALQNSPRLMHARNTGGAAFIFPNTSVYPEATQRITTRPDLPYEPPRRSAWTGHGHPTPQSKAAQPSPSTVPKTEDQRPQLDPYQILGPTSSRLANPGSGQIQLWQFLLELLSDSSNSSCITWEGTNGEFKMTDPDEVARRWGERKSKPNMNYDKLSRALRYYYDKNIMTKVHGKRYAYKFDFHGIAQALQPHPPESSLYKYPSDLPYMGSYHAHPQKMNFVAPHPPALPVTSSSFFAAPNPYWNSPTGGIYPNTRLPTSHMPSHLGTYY
# Summary of the method: as §1
# [5] = target: ELF1 (Homo sapiens, UniProt P32519 1-619); conditions: protein: recombinant; tags: N-terminal GST; dsDNA, one strand shown
# Chain of ELF1 (P32519 whole entry): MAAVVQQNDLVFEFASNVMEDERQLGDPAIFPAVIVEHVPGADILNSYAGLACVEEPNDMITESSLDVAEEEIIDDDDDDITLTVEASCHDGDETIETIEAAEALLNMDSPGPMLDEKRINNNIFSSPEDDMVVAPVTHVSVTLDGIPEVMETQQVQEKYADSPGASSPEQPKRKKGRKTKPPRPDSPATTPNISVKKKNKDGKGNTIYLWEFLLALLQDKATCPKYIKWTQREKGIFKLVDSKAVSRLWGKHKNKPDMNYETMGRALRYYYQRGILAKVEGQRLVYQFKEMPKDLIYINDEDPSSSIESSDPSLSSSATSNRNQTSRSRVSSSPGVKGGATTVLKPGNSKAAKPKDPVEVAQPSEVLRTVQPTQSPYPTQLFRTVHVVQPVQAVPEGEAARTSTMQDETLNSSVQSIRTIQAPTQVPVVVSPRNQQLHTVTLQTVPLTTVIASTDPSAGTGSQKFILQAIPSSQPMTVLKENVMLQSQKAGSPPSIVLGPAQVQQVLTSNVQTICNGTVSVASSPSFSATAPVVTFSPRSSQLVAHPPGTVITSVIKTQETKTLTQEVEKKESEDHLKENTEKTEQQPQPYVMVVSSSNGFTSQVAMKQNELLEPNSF
# Summary of the method: as §1
# [6] = target: T5, EHF (Homo sapiens, UniProt Q9NZC4 1-300); conditions: protein: recombinant; tags: N-terminal GST; dsDNA, one strand shown
# T5 sequence: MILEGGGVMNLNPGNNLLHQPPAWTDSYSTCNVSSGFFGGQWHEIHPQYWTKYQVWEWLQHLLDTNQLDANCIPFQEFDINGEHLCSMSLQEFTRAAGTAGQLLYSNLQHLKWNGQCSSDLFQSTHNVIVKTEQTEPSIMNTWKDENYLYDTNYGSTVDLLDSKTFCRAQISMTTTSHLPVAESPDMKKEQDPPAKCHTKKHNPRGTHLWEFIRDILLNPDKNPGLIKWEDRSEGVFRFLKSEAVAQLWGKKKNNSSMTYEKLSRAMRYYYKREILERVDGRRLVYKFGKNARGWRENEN
# Summary of the method: as §1
# [7] = target: SPI1 (Homo sapiens, UniProt P17947 1-270); conditions: protein: recombinant; tags: N-terminal GST; dsDNA, one strand shown
# Summary of the method: as §1
# [8] = target: SPIB (Homo sapiens, UniProt Q01892 1-262); conditions: protein: recombinant; tags: N-terminal GST; dsDNA, one strand shown
# Chain of SPIB (Q01892 whole entry): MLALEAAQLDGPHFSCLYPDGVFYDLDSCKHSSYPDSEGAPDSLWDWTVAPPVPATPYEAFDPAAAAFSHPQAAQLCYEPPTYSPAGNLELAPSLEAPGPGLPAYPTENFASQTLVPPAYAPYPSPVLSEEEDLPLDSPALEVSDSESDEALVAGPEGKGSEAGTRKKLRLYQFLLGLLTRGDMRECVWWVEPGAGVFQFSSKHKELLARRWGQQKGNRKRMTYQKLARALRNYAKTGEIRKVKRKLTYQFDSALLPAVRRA
# Summary of the method: as §1
# [9] = target: T6, ELK3 (Homo sapiens, UniProt P41970 1-407); conditions: protein: recombinant; tags: N-terminal GST; dsDNA, one strand shown
# T6 sequence: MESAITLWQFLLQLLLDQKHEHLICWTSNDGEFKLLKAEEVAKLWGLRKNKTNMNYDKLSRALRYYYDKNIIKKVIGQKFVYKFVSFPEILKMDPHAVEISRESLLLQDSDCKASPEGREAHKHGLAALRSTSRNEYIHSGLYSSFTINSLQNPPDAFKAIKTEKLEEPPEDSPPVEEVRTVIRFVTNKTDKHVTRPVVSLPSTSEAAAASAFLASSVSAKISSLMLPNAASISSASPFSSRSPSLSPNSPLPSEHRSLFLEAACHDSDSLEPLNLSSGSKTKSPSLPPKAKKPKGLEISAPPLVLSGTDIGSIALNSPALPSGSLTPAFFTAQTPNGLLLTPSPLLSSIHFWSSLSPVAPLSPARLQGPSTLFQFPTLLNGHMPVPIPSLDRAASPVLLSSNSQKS
# Summary of the method: as §1
# [10] = target: T7, FEV (Homo sapiens, UniProt Q99581 1-238); conditions: protein: recombinant; tags: N-terminal GST; dsDNA, one strand shown
# T7 sequence: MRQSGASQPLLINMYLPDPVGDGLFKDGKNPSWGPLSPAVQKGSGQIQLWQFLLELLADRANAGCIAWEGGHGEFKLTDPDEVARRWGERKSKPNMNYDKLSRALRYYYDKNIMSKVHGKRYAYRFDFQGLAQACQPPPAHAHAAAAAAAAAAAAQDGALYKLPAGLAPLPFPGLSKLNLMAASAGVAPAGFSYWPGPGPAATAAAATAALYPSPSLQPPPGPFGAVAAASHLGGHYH
# Summary of the method: as §1
# [11] = target: ETV5 (Homo sapiens, UniProt P41161 1-510); conditions: protein: recombinant; tags: N-terminal GST; dsDNA, one strand shown
# Chain of ETV5 (P41161 whole entry): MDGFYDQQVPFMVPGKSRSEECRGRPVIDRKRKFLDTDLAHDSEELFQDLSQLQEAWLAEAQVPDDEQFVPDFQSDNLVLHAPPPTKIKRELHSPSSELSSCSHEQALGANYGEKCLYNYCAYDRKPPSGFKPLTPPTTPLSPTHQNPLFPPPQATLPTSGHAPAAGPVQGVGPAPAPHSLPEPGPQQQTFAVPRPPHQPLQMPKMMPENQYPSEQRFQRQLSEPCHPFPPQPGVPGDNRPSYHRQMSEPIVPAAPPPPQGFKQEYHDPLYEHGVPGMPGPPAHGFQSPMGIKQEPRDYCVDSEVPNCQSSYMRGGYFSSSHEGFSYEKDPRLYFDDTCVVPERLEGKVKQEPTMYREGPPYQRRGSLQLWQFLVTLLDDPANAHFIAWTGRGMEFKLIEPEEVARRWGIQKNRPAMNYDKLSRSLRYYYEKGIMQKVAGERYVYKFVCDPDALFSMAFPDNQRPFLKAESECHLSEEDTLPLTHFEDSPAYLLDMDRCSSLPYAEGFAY
# Summary of the method: as §1
# [12] = target: HSF1 (Homo sapiens, UniProt Q00613 1-529); conditions: protein: recombinant; tags: N-terminal GST; chain copies: 3; dsDNA, one strand shown
# Chain of HSF1 (Q00613 whole entry): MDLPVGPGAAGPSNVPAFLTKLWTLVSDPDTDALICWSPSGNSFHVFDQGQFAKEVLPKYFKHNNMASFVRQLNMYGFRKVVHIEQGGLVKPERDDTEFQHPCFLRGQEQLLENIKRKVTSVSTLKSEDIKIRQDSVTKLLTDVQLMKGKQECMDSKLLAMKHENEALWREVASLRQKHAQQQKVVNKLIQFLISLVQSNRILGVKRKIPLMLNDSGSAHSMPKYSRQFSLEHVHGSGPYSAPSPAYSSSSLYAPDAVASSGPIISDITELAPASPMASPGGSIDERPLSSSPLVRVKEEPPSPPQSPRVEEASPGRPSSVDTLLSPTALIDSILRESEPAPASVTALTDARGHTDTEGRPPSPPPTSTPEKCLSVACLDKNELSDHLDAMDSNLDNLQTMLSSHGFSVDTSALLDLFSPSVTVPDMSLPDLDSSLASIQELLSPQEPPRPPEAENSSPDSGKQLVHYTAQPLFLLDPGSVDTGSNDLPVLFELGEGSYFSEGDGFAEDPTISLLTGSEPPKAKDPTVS
# Summary of the method: as §1
# [13] = target: T8, SPIC (Homo sapiens, UniProt Q8N5J4 1-248); conditions: protein: recombinant; tags: N-terminal GST; dsDNA, one strand shown
# T8 sequence: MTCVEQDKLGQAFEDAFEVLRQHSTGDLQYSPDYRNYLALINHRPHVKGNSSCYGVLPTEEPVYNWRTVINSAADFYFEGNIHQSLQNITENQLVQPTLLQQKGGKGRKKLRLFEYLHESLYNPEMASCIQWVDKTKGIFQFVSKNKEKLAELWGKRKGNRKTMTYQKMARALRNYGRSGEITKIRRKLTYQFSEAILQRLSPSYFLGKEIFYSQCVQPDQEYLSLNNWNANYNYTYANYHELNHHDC
# Summary of the method: as §1
# [14] = target: ELF4 (Homo sapiens, UniProt Q99607 1-663); conditions: protein: recombinant; tags: N-terminal GST; dsDNA, one strand shown
# Chain of ELF4 (Q99607 whole entry): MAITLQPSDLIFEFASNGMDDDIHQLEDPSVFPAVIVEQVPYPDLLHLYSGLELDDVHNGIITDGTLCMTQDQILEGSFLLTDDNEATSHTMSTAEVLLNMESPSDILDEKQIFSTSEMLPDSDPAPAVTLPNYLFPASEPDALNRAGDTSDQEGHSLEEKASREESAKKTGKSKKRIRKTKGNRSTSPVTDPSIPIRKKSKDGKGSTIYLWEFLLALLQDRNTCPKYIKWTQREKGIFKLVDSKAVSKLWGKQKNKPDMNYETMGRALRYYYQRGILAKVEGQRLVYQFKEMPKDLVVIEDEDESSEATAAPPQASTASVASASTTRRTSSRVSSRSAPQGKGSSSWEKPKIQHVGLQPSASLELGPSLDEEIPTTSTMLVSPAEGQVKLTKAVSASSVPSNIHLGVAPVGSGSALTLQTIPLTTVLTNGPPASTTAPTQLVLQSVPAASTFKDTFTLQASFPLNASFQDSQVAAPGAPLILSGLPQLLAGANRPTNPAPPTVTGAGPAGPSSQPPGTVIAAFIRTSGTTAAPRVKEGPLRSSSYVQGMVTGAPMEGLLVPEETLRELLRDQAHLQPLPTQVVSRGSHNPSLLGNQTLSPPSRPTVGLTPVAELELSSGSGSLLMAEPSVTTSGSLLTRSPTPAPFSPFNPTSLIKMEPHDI
# Summary of the method: as §1
# [15] = target: T9, ELK4 (Homo sapiens, UniProt P28324-2 1-405); conditions: protein: recombinant; tags: N-terminal GST; dsDNA, one strand shown
# T9 sequence: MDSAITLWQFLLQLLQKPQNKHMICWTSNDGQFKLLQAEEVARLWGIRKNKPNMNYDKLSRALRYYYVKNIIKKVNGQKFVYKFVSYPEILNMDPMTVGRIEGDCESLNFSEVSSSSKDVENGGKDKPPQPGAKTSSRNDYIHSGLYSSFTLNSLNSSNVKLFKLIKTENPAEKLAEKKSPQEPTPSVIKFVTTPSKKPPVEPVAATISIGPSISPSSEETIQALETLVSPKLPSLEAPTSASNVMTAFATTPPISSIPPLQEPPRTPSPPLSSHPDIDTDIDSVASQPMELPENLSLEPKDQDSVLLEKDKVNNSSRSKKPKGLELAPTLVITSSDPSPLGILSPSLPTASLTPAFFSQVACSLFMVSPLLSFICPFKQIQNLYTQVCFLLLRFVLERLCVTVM
# Summary of the method: as §1
# [16] = target: T10, ETV2 (Homo sapiens, UniProt O00321 1-342); conditions: protein: recombinant; tags: N-terminal GST; dsDNA, one strand shown
# T10 sequence: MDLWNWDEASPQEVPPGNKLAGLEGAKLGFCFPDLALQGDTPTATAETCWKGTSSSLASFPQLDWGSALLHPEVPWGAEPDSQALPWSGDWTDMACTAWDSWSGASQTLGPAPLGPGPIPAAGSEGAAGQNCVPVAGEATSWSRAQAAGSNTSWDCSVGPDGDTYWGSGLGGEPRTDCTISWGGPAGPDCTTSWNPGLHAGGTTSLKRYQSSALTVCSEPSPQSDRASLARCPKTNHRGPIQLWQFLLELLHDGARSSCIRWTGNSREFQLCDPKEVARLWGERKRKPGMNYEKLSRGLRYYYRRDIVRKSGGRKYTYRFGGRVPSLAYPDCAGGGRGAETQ
# Summary of the method: as §1
# [17] = target: T11, ELF3 (Homo sapiens, UniProt P78545 1-371); conditions: protein: recombinant; tags: N-terminal GST; dsDNA, one strand shown
# T11 sequence: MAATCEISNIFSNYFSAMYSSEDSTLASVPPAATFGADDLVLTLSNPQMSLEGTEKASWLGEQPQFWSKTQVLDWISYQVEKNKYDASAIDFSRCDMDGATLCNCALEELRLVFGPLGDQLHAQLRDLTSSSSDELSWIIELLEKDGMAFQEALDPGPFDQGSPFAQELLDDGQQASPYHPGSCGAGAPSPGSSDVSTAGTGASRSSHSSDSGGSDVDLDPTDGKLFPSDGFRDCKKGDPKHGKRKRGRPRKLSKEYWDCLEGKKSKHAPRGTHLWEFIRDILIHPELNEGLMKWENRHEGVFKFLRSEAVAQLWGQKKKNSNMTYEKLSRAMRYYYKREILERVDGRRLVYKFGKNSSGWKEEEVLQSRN
# Summary of the method: as §1
# [18] = target: CRX (Homo sapiens, UniProt O43186 1-299); conditions: protein: recombinant; tags: N-terminal GST; dsDNA, one strand shown
# Chain of CRX (O43186 whole entry): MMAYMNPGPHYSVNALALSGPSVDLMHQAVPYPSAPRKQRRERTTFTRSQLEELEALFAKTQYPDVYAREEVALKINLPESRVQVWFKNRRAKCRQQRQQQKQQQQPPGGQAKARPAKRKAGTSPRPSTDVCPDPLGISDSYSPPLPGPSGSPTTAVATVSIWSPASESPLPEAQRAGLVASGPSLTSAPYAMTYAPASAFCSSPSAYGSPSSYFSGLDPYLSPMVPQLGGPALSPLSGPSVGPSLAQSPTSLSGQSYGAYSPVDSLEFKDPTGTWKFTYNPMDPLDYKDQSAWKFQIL
# Summary of the method: as §1
# [19] = target: ETV1 (Homo sapiens, UniProt P50549 1-477); conditions: protein: recombinant; tags: N-terminal GST; dsDNA, one strand shown
# Chain of ETV1 (P50549 whole entry): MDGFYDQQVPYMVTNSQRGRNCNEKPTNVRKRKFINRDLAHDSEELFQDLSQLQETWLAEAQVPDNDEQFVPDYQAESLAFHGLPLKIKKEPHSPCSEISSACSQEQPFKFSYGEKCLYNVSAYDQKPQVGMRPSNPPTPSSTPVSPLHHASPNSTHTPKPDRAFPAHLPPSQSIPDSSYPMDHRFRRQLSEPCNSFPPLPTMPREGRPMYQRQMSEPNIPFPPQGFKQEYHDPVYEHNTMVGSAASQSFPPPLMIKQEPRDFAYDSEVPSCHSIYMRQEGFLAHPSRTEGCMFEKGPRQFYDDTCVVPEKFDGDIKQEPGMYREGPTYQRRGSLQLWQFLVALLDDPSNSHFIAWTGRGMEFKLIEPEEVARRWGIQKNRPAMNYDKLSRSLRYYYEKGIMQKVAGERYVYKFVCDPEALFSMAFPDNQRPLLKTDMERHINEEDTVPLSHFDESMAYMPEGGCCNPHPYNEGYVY
# Summary of the method: as §1
sequence,measurement,setting,value
GCTTCC,binding signal,[1],"3.32 fold enrichment (6-mer frequency, TF over GST control)"
same,binding signal,[2],"3.85 fold enrichment (6-mer frequency, TF over GST control)"
same,binding signal,[3],"3.27 fold enrichment (6-mer frequency, TF over GST control)"
same,binding signal,[4],"4 fold enrichment (6-mer frequency, TF over GST control)"
same,binding signal,[5],"3.21 fold enrichment (6-mer frequency, TF over GST control)"
same,binding signal,[6],"3.72 fold enrichment (6-mer frequency, TF over GST control)"
same,binding signal,[7],"3.73 fold enrichment (6-mer frequency, TF over GST control)"
same,binding signal,[8],"3.8 fold enrichment (6-mer frequency, TF over GST control)"
same,binding signal,[9],"4.31 fold enrichment (6-mer frequency, TF over GST control)"
same,binding signal,[10],"4.3 fold enrichment (6-mer frequency, TF over GST control)"
same,binding signal,[11],"3.97 fold enrichment (6-mer frequency, TF over GST control)"
same,binding signal,[12],"1.47 fold enrichment (6-mer frequency, TF over GST control)"
same,binding signal,[13],"3.3 fold enrichment (6-mer frequency, TF over GST control)"
same,binding signal,[14],"3.18 fold enrichment (6-mer frequency, TF over GST control)"
same,binding signal,[15],"2.98 fold enrichment (6-mer frequency, TF over GST control)"
same,binding signal,[16],"3.44 fold enrichment (6-mer frequency, TF over GST control)"
same,binding signal,[17],"3.14 fold enrichment (6-mer frequency, TF over GST control)"
same,binding signal,[18],"1.19 fold enrichment (6-mer frequency, TF over GST control)"
same,binding signal,[19],"3.62 fold enrichment (6-mer frequency, TF over GST control)"
